Test results reported in the supplement of paper PMC11417369.
± gives the standard deviation of the averaged measurements. Over roughly 25,000 sequences, “ln(normalized median fluorescence intensity)” has its median near 10; the highest 2% begin near 12. The list comes from a sample in which the highest values are over-represented; it also holds similar and randomly drawn sequences.

Tested on: PfAP2-G AP2 domain (GST-tagged)
Test: gcPBM binding intensity (ln(normalized median fluorescence intensity)); higher = stronger DNA binding
In short: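 The binding buffer was 1× PBS containing 1% milk, 0.2 mg/ml BSA, 0.5% salmon testes DNA and 0.03% Triton X-100. In it, GST-tagged P. falciparum DNA-binding domains expressed in E. coli were applied for 1 h to an Agilent 4 × 180k array of primer-extended double-stranded 36-bp intergenic genomic probes plus negative controls. Binding intensity, read with Alexa488 anti-GST antibody and a 488 nm scan, is the highest Masliner-normalised natural-log median intensity across replicate spots of either probe orientation.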

Sequence | gcPBM binding intensity (ln)
TGTAAATAATATAATAGTACGCATATTTTTATTGAA [XGTACX_site284] | 11.4 ± 0.78
GAAAAAGACAAAAGGTGTACAATATGAAATATATAT [XGTACX_site373] | 11.5 ± 0.86
TATATTTATATAATATGTACATATTTTTTAATATTT [XGTACX_site3834] | 11.2 ± 0.72
AAGATATGTACTAATACACACACATATATATATATA [CACACA_site8249] | 11.2 ± 0.79
TACACATACAGACATACACACATACACATATACACA [CACACA_site6918] | 10.2 ± 0.23
AAACGATTAATGTGTACACACATAGTTATAAACCTA [CACACA_site2110] | 11.6 ± 0.91
TTATATATTTTATTATTTATAATCTTTTTTTTATTT [CACACA_negctrl_site112] | 9.585 ± 0.049
AAACGATTAATGTGTACACACATAGTTATAAACATA [CACACA_site7073] | 11.7 ± 1.2
GACATTTGTGAGCTTGAGCCGTCAAACCACTAAATA [CACACA_negctrl_site552] | 9.99 ± 0.028
TTATTTATTTAGTAGTGTACTTTTTATATTTATAAT [XGTACX_site5978] | 11.6 ± 0.99
ATGTATATATATTTGTGTACATATTTAGGAAATAAA [XGTACX_site2904] | 11.6 ± 1
TAAATAAATATATGTACACACACAAATATATACATA [CACACA_site8577] | 11.4 ± 0.73
ATTATAACACCTCCCCCCCTTTTTTTATGAAGACCA [CACACA_negctrl_site1043] | 11.8 ± 0.86
ATGAAAATTATAAAGTGTACATATAGAAACATTTAC [XGTACX_site8047] | 11.4 ± 0.99
TATATAAAAATATGTTGTACGCATTTATAAATATAT [XGTACX_site3758] | 11.6 ± 0.98
AATGTACACGCACCCACACACAAACAAATATAAATA [CACACA_site7319] | 11.4 ± 1
TATTATGTATGTATATGTACGTATCTTATTTTATTT [XGTACX_site5008] | 11.3 ± 0.76
TAATCTTTCGTACATGTACACACAGAAAAAAAAAAA [CACACA_site8798] | 11.8 ± 1.3
TATTTTTTTAATAACTGTACTTTTTTGTCAAATGGA [XGTACX_site4179] | 11.7 ± 1.2
TCATATTTCCATAGGAGTACATAAAAAAAATAATAT [XGTACX_site7601] | 11.7 ± 1.2

Sequence | gcPBM binding intensity (ln)
GTTTTAAAACAAATATGTACACATAATATAGGAAAG [XGTACX_site1803] | 11.7 ± 0.82
TGCACAAAATTATGCACACACCTAAAATTAATTTTT [CACACA_site5596] | 10.2 ± 0.21
AATAAATATAGGTACACACACAAATATGTACATATC [CACACA_site6976] | 11.7 ± 0.92
ATAATTAAATAAAAAAGTACACATACATCATAATGC [XGTACX_site7656] | 11.5 ± 0.87
TTTTATTATTTGTCTTGTACTCATTGTAAGAGTATG [XGTACX_site1538] | 11.4 ± 0.91
TATATATATATATAATGTACAGAAAAAAAAAAAAAA [XGTACX_site6141] | 10.8 ± 0.86
ATATATGTATATTTTTGTACGCATAAATATATTTTT [XGTACX_site827] | 11.3 ± 0.83
ATATAAATATTTATTAGTACACATTAGTGTAGTTTT [XGTACX_site4493] | 11.5 ± 0.88
TATTCAAAGAAAAACTGTACGTGTAGCAAACGTCAT [XGTACX_site7713] | 11.5 ± 0.83
TTATTTTCATATAGGTGTACATAAAAATATTCTTAT [XGTACX_site8861] | 11.6 ± 0.82
TATGTATATATATAAAGTACGCAAATTTATAATAAG [XGTACX_site8744] | 11.5 ± 0.98
ATACATACATATATATGTACTTATATTTTACACATT [XGTACX_site1688] | 11.2 ± 0.75
AATAACAATTATAAAAGTACAGATTTTTATTTCTAA [XGTACX_site5746] | 11.1 ± 0.79
AAGAATATTAATATAAATAAGTAAATAAATAAATAA [CACACA_negctrl_site417] | 9.78 ± 0.11
ATATATATAATATAGGTGCACTACTTATTTAAAAAA | 10.5 ± 0.36
TTATTTAAATAATATGTACACACATTTAAAAAATTA [CACACA_site8912] | 11.6 ± 0.95
CAGTATTACATGAGGACACACACAAAAAAAATATAT [CACACA_site8156] | 11.3 ± 0.86
ATAAAGAAAAGGAACACACAAATATGTAAATATGTA [CACACA_site6356] | 10.06 ± 0.085
CGCAACGTGAAAATACGTACACATACATTTTTATAT [XGTACX_site330] | 11.7 ± 0.85
TATGAGAACAAACATTGTACAATAAAAAGTAGATAT [XGTACX_site920] | 11.2 ± 0.35

Sequence | gcPBM binding intensity (ln)
TATATACAATATAGGTGTACATTTTTTTATCTATTT [XGTACX_site8431] | 11.3 ± 0.69
TAATATATTAATATATGTACGTATTTTTATTAATAT [XGTACX_site5346] | 11.6 ± 0.93
ATGTATATTTTTAAAAGTACAGAATTTTCATATGAA [XGTACX_site5754] | 11.3 ± 0.93
AAAAAAAAAAGAAAGAGTACTTTTTCAATACATATA [XGTACX_site2468] | 11.1 ± 0.7
ATATAATAATATTATACATGCAAAATATGTTCTTCA [TGCATGCA_site115] | 9.795 ± 0.049
AAAAATGAGTGACACACACACATATAAATATAAATA [CACACA_site7115] | 10.1 ± 0.25
AAAAACGATTAATGTGTACACACATAGTTATAAACA [CACACA_site8659] | 11.7 ± 1.2
TTGCCCATTTCATTAACACACAAATGTTTATATTCT [CACACA_site4569] | 10.17 ± 0.071
GCGTAATCTATTTGCACACTTATTTGTTCTTAAAAA [CACACA_site672] | 10.2 ± 0.14
TTTGTGTGTACGCGTGTGCACATTTTTTTTTTTTTT | 11.7 ± 0.92
ATATAAATATAAACATGTACATATATATATATATAT [XGTACX_site2824] | 11.1 ± 0.69
ATATATACTATAATAGTGCATTAAAAAAGTAAAAAT | 10.2 ± 0.25
GATAATGAATGATGCACACTAAAAATATTCTACAAC [CACACA_site3622] | 10.185 ± 0.007
TTATATATTTTTAGGTGTACTTTTTTTTTTTTTTTT [XGTACX_site8164] | 11.7 ± 0.91
GTATAATTTAAAAAGTGTACATAAAGTTTTTATTAA [XGTACX_site1090] | 11.6 ± 0.81
GTAAATACACATATGTGTACATATATATATATATAT [XGTACX_site3696] | 11.5 ± 0.86
TTGTTAATATATATATGTACTTATTTATTTATTTAT [XGTACX_site2274] | 11.4 ± 0.93
AAACGATTACTGTGTACACACATAGTTATAAACATA [CACACA_site5195] | 11.5 ± 0.72
